# Source: PubChem BioAssay AID1508615 (Milbrandt Lab, Department of Genetics, Washington …, 2020)
# Out of some 1,600 compounds screened, about 20 (1%) were called active. The sample holds actives, similar compounds and a random draw of the others, so the mix is not that of the screen.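 The calls were made as follows: active = ratio of uncleaved NAD to its breakdown product ADP-ribose above 4, meaning the enzyme was inhibited; inactive = the rest.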
# Biological target: NAD(+) hydrolase SARM1 (Homo sapiens) (UniProt Q6SZW1)
# Experiment: SARM1 TIR NADase inhibitors by HPLC, primary screen, cell lysate, HPLC readout (AID 1508615);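 also: substrate NAD at 5 µM with 60 min at 37 °C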
# Conditions: HEK293T SAM-TIR lysate, at 5 µM, hits give high values
# Chain of NAD(+) hydrolase SARM1 (Homo sapiens) (Q6SZW1 whole entry, looked up): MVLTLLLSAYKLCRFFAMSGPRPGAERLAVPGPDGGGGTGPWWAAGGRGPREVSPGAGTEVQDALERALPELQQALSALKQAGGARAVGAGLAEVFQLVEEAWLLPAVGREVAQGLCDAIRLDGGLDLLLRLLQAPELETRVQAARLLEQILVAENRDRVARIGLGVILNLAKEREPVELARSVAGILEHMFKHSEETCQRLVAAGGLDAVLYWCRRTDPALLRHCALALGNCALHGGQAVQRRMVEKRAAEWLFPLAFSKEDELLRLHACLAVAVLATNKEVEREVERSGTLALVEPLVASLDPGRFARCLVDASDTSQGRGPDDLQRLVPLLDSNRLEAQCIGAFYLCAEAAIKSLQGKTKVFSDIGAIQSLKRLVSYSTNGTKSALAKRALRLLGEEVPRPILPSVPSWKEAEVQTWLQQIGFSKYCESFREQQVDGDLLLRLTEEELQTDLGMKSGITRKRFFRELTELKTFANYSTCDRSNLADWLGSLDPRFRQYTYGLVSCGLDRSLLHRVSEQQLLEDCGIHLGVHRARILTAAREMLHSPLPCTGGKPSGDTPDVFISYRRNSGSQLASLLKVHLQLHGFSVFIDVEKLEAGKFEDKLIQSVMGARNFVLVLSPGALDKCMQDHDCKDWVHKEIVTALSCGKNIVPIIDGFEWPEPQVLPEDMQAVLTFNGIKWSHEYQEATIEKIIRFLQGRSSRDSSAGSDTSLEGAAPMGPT
row,SMILES,NAD/ADPR ratio
1,CCOC(=O)/C(C#N)=C/c1c[nH]c2ccccc12,3 (inactive)
2,Cc1ccc(N=Nc2c(N)nn(-c3ccccc3)c2N)cc1,3 (inactive)
3,Nc1nc(=S)c2ncn(C3CCCC3)c2[nH]1,3 (inactive)
4,CC(=O)Nc1ccc(Cc2nc3c([nH]2)c(=O)n(C)c(=O)n3C)cc1,3 (inactive)
5,CSC1=NC=C(C#N)C2=NC(c3ccc(Cl)cc3)NN12 (centres undefined),3 (inactive)
6,Cc1ccc2c(c1)sc1nncn12,3 (inactive)
7,CCN(CC)CCNC(=O)c1ccc(NCN2C(=O)NC(c3ccccc3)(c3ccccc3)C2=O)cc1,3 (inactive)
8,O=C1C(=Nc2cccc(Cl)c2)CC(c2ccc(Cl)cc2)N1c1cccc(Cl)c1 (centres undefined),3 (inactive)
9,COC(=O)C1(C(=O)OC)C2C(=O)C3C(C21)C3(C(=O)OC(C)(C)C)C(=O)OC(C)(C)C (centres undefined),3 (inactive)
10,NC(=O)c1ccccc1NC(=O)c1ccccc1Cl,3 (inactive)
11,O=[N+]([O-])c1cccc(/C=C/c2ccccn2)c1,3 (inactive)
12,CS/C(=C\c1ccc(C(=O)c2ccc(C)cc2)n1C)S(C)=O (centres undefined),3 (inactive)
13,CCCCCC(=O)N1CCCC1,3 (inactive)
14,CCCc1cc(=O)oc2c3c(c4c(c12)OC(C)(C)C=C4)OC(C)C(C)C3O (centres undefined),3 (inactive)
15,NC(=O)Nc1n[nH]c(-c2ccccc2)n1,3 (inactive)
16,Nc1ccc(C(=O)Oc2ccc([N+](=O)[O-])cc2)cc1,3 (inactive)
17,CC(=O)Nc1cc(NC(C)=O)ncn1,3 (inactive)
18,Cc1c(N2CCCC2)cc2c(c1NC(=O)c1ccccc1Cl)C(C)(C)CC2(C)C,3 (inactive)
19,COc1cc(CCC(=O)O)on1,3 (inactive)
20,Cc1cc2c(cc1[N+](=O)[O-])NC(CNC(C)C)CC2 (centres undefined),3 (inactive)
21,O=C(O)CCC1(c2ccccc2)NC(=O)NC1=O (centres undefined),3 (inactive)
22,S=c1nc[nH]c2c1cnn2-c1ccccc1,3 (inactive)
23,CCOC(=O)/C(C#N)=C1\SS/C(=C(/C#N)C(=O)OCC)S1,7.9 (active)

row,SMILES,NAD/ADPR ratio
1,Clc1ccc(-c2n[nH]c3c2Cc2ccccc2-3)cc1Cl,3 (inactive)
2,CN1C(=O)CC2(C)C1=CCc1scnc12 (centres undefined),3 (inactive)
3,O=C(O)C(c1ccccc1)C1(O)CCCCC1 (centres undefined),3 (inactive)
4,COc1ccc(C(=S)N2CCN(c3ccccc3Cl)CC2)cc1OC,3 (inactive)
5,Nc1ncnc2c1ncn2C1OC(CO)C(O)C1N (centres undefined),3 (inactive)
6,O=c1[nH]cnc(CN2CCCCC2)c1O,3 (inactive)
7,c1ccc(-c2cn3ccccc3n2)cc1,3 (inactive)
8,Cc1nc2c(O)cccc2cc1CO,3 (inactive)
9,OC(c1cc(-c2ccc(Cl)cc2)nc2ccccc12)C1CCCCN1 (centres undefined),3 (inactive)
10,Cc1cc(O)c(-c2cc(O)c(C)cc2O)cc1O,5.8 (active)
11,CC1=C(C#N)C(C)(C)C(C#N)=C(C)N1,3 (inactive)
12,COc1cc(/C=N/Nc2nc3c([nH]2)c(=O)n(C)c(=O)n3C)ccc1O,3 (inactive)
13,COc1cccc(/C=C2\CCc3ccccc3C2=O)c1,3 (inactive)
14,CN(NC(=O)C(=O)NCc1ccco1)C(=O)NC1CCCCC1,3 (inactive)
15,Cn1ncc2c(Nc3ccccc3Cl)nc(Nc3ccccc3Cl)nc21,3 (inactive)
16,CCCCOP(=O)(OCCCC)C1(C)CC(=O)CC(C)(C)C1 (centres undefined),3 (inactive)
17,CCOC(=O)c1ccc(NC(=O)Oc2cc(C)c(Cl)cc2C(C)C)cc1,3 (inactive)
18,Cc1ccc(S(=O)(=O)N(C)C)cc1[N+](=O)[O-],3 (inactive)
19,Nc1ccc(Br)cc1Br,3 (inactive)
20,CC12CCC(C(=Nc3ccc(N=C4C(=O)C5(C)CCC4C5(C)C)cc3)C1=O)C2(C)C,3 (inactive)
21,CCCCOc1ccc(NC(=O)Nc2nnc(C)s2)cc1,3 (inactive)
22,Cc1ccc(NC(=S)NC(=O)c2ccccc2)cc1NC(=S)NC(=O)c1ccccc1,3 (inactive)
23,c1ccc2c(c1)Oc1cccc3cccc-2c13,3 (inactive)

row,SMILES,NAD/ADPR ratio
1,CCOC(=O)/C(C#N)=C/c1cccc(C)c1,3 (inactive)
2,CC1(C)SC(C)(C)N(C=O)C1C(=O)O (centres undefined),3 (inactive)
3,COc1ccc2c(c1)c1ccc3c(c1n2C)C(=O)C=CC3=O,7.6 (active)
4,CCOC(=O)c1c[nH][nH]c1=O,3 (inactive)
5,Cc1cnc2cc(Cl)ccc2c1SCC(=O)O,3 (inactive)
6,NC(N)=NC(=S)Nc1ccc(Cl)cc1,3 (inactive)
7,NC(=O)CCC(C(=O)O)N1C(=O)C2C3CCC(C3)C2C1=O (centres undefined),3 (inactive)
8,Cn1c2ccccc2c2ccc3c(c21)C(=O)C=CC3=O,12.5 (active)
9,CC(NC(=O)c1ccc(Cl)c(Cl)c1)c1ccc(-c2ccccc2)cc1 (centres undefined),3 (inactive)
10,O=c1c2ccccc2ncn1-c1ccc(Cl)cc1,3 (inactive)
11,CCOC(=O)c1ccc2c(c1)NCc1cccc(OC)c1O2,3 (inactive)
12,Cc1cc(=O)c2cc(C(=O)c3ccccc3)ccc2[nH]1,3 (inactive)
13,O=C(Oc1ccc[nH]c1=O)c1cccc(Cl)c1,3 (inactive)
14,O=C1c2cc([N+](=O)[O-])ccc2-c2cc(Br)c(N=C(NO)C(F)(F)F)cc21,3 (inactive)
15,Cc1ccc(N=Nc2ccc(C)cc2NC(=O)Nc2ccccc2F)cc1,3 (inactive)
16,S=C(Sc1ccc(Cl)cc1)Sc1ccc(Cl)cc1,3 (inactive)
17,Cc1nnc(Cc2ccccc2)c2n[nH]c(C)c12,3 (inactive)
18,NC(=O)SCC(=O)Nc1ccccc1C(=O)O,3 (inactive)
19,O=C(O)c1ccc(OCCOc2ccccc2)cc1,3 (inactive)
20,Nc1ccnn1-c1ccccc1,3 (inactive)
21,Nc1nc(N)nc(C2C=CCCC2)n1 (centres undefined),3 (inactive)
22,CC(C)(c1cc(Cl)c(O)c(CN2CCOCC2)c1)c1cc(Cl)c(O)c(CN2CCOCC2)c1,3 (inactive)
23,O=C1C=C(c2ccccc2)OC(=O)C1C(=O)c1ccccc1 (centres undefined),3 (inactive)

row,SMILES,NAD/ADPR ratio
1,COc1cccc(NC(=S)Nc2ccc(O)cc2)c1,3 (inactive)
2,Cc1nc(Nc2ccc(F)cc2)nc(Nc2ccc(F)cc2)c1[N+](=O)[O-],3 (inactive)
3,CC(C)(C)NC1=NCCNC(c2ccccc2)=C1,3 (inactive)
4,COC(=O)CC1(C(=O)OC)Nc2cc(Cl)c(Cl)cc2S(=O)(=O)N1O (centres undefined),13.5 (active)
5,S=c1cn[nH]c2ccccc12,3 (inactive)
6,Cc1ccc2c(c1)c1ccc3c(c1n2C)C(=O)C=CC3=O,5.6 (active)
7,Cn1c(=O)c2c(nc(N3CCOCC3)n2C)n(C)c1=O,3 (inactive)
8,c1ccn(CCc2ccncc2)c1,3 (inactive)
9,O=C(c1ccccc1)C1C(c2ccccc2)C1[N+](=O)[O-] (centres undefined),5.3 (active)
10,Clc1ccc(SCNc2ccccc2Cl)cc1,3 (inactive)
11,O=[N+]([O-])c1cc2cccnc2c2ncccc12,3 (inactive)
12,Cc1[nH]c(=S)[nH]c(=O)c1CCC1OCCO1,3 (inactive)
13,O=C(Oc1ccccc1)c1cccc2cccc(C(=O)Oc3ccccc3)c12,3 (inactive)
14,Cc1c(C(C)(C(=O)O)c2c(C)n(C)c3ccccc23)c2ccccc2n1C,3 (inactive)
15,COc1cc(CC(=O)C(=O)O)oc(=O)c1,3 (inactive)
16,Cc1cc(=O)n2c3c(c4c(cc13)c(CN(C)C)cc(=O)n4C)OC2,3 (inactive)
17,COc1cc2c(O)cc(C(=O)O)c(-c3cc(OC)c(OC)c(OC)c3)c2cc1OC,3 (inactive)
18,C=CCN(CC=C)C(=O)Nc1cc(OC)ccc1OC,3.2 (inactive)
19,NC(N)=Nc1nc2ccc([N+](=O)[O-])cc2[nH]1,3 (inactive)
20,Cc1nc(N)nc(Nc2ccc(C#N)cc2)c1Br,3 (inactive)
21,CCCCCn1cnc2c(=S)nc(N)[nH]c21,3 (inactive)
22,Cc1nn(-c2ccccc2)c2c1C(c1ccc([N+](=O)[O-])cc1)C(C#N)=C(N)O2 (centres undefined),3 (inactive)
23,CCOP(=O)(OCC)/C(C#N)=C/c1ccc(-c2ccc(F)cc2F)o1,3 (inactive)

row,SMILES,NAD/ADPR ratio
1,Cc1nc(-c2ccccc2)c(Cc2ccccc2O)c(=O)[nH]1,3 (inactive)
2,O=c1nccc(SCc2ccc(Cl)cc2Cl)[nH]1,3 (inactive)
3,Cc1ccc(C(C)C)cc1NC(=O)Nc1ccc([N+](=O)[O-])cc1,3 (inactive)
4,Cc1cc2nc(-c3ccccn3)c(-c3ccccn3)nc2cc1C,3 (inactive)
5,CC1(C)CC(=O)C(CC(=O)c2ccccc2)=C(NN=C(N)N)C1,3 (inactive)
6,O=C(Nc1ccc(Cl)c([N+](=O)[O-])c1)Nc1nc2ccccc2s1,3 (inactive)
7,CCC(C)Nc1nc2c(c(=O)n(C)c(=O)n2C)n1C (centres undefined),3 (inactive)
8,CSc1nc(Cl)cc(=O)[nH]1,3 (inactive)
9,c1ccc2c(c1)cnc1ccccc12,3 (inactive)
10,CCN1CCC(Nc2ccnc3cc(Cl)ccc23)CC1,3 (inactive)
11,NCc1c(O)ccc2ccccc12,3 (inactive)
12,C1=CC2(C=C1)OC21CCC2(C=CC3(C2)OC3C2CCCCC2)CC1 (centres undefined),3 (inactive)
13,O=C(c1cccnc1)c1cc(-c2ccccn2)c(=O)n2ccccc12,3 (inactive)
14,Cc1oc2c(c(C)nn2-c2ccccc2)c(=O)c1Cl,3 (inactive)
15,Cc1cc2nc3ccc(=[N+](C)C)cc-3sc2cc1N,3 (inactive)
16,Cn1c(=O)c2[nH]c(CCCc3ccc([N+](=O)[O-])cc3)nc2n(C)c1=O,3 (inactive)
17,COc1ccc(N=Cc2c(O)ccc3c2oc2cc(Cl)c(O)c(Cl)c23)cc1,3 (inactive)
18,O=S(=O)(O)c1ccc2c(c1)C(C(Cl)(Cl)Cl)OC(C(Cl)(Cl)Cl)O2 (centres undefined),3 (inactive)
19,O=C(OCC1CCC=CO1)C1CCC=CO1 (centres undefined),3 (inactive)
20,Cn1ncc2c(Nc3ccccc3Cl)nc(Cl)nc21,3 (inactive)
21,CCOc1ccc(NC(=O)c2cc3ccccc3cc2O)cc1,3 (inactive)
22,O=C(O)C(Cc1ccccc1N(CCO)CCO)N1C(=O)c2ccccc2C1=O (centres undefined),3 (inactive)
